# Screening data from PubChem.
# BAZ2B block = BAZ2B (human) inhibition. Q9UIF8. AlphaScreen BAZ2B-H3K14Ac peptide displacement. actives 4.4% (n = 360,000). AID 504333. Potency, µM (doses to about 114 µM), most hits filed as inhibitors; further: nearly all actives have a fitted effect of over 60% in size
#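 Inhibition is scored as reduced AlphaScreen emission. The BAZ2B/b-H3(5-23)K14Ac complex (50 nM each) in PBS pH 7.4, 0.01% Tween-20 meets compound (up to 110 uM) for 30 min at RT before bead addition.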
# CtBP-E1A inh = inhibitors of CtBP/E1A interaction | AlphaScreen GST-E1A/His-CtBP binding, 1536-well; active compounds read low | activity change, % (no concentration beside the values) | actives 0.49% (n = 340,000) | AID 651724; in the data active means activity change below about -65%; inconclusive means mostly about -30% to -63%
#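 GST-E1A and His-tagged CtBP (125 nM each as 5X stock) were preincubated with pin-transferred compound for 2 h at 37 °C in the dark, then glutathione donor and nickel acceptor beads were added for 1 h before AlphaScreen reading.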
# JMJD2A Tudor inh = inhibitors of human JMJD2A Tudor domain; AlphaScreen JMJD2A-Tudor / H3K4me3 peptide binding; actives 4.4% (n = 390,000); O75164; Potency, µM (titrated, usually from 114 µM), most hits filed as inhibitors; AID 504339; further: nearly all actives have a fitted effect of over 50% in size
# G9a inh = inhibitors of human histone lysine methyltransferase G9a. Potency, µM (highest dose often 102 µM), actives largely listed as inhibitors. AID 504332. G9a H3K9 monomethylation, AlphaScreen, 2 h. Q96KQ7. actives 8.8% (n = 350,000); further: nearly all actives have a fitted effect of over 75% in size
#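 G9a (20 nM) preincubated 15 min RT with compounds, then 500 nM biotinylated H3K9 peptide and 20 uM SAM added; 2 h RT reaction. Monomethyl-H3K9 product detected by AlphaScreen with anti-H3K9me1 antibody, streptavidin donor and anti-rabbit IgG acceptor beads.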
# HP1b chromo inh = inhibitors of HP1-beta chromodomain binding to methylated histone tails. Potency, µM (highest dose often 114 µM), usual class: inhibitors. P83916. AID 540317. actives 0.56% (n = 390,000). AlphaScreen HP1-beta / biotin-H3K9me3 peptide binding; further: nearly all actives have a fitted effect of over 70% in size
#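 HP1-beta protein (50 nM final) preincubated 30 min at room temperature with biotinylated H3(1-18)K9me3 peptide (50 nM) in PBS pH 7.4, 0.01% Tween-20, then compound added for 30 min. AlphaScreen streptavidin donor/nickel chelate acceptor beads (10 ug/mL final), 30 min dark, luminescence read.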
# Six1-Eya2 blk = blocks human Six1 binding to Eya2. activity change, % (test concentration not listed). AlphaScreen GST-Six1/His-Eya2 binding, biochemical; active compounds read low. actives 0.56% (n = 360,000); in the data active means activity change below about -65%; inconclusive means mostly about -30% to -63%
# Target sequence (O00167 whole entry, looked up): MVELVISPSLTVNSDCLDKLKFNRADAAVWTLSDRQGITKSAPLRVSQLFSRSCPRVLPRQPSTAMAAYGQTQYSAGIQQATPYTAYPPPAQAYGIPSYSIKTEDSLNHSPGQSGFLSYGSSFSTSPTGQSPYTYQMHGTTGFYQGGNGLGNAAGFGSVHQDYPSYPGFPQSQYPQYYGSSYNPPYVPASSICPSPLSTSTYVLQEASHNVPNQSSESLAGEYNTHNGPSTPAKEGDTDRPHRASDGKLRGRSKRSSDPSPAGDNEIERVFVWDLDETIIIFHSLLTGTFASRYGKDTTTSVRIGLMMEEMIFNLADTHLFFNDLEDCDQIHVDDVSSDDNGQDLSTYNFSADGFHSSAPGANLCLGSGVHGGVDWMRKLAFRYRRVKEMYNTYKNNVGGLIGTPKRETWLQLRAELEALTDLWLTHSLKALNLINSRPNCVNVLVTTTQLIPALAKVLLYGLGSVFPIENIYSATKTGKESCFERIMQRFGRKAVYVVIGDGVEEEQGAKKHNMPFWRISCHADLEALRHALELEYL
# Target sequence (Q15475 whole entry, looked up): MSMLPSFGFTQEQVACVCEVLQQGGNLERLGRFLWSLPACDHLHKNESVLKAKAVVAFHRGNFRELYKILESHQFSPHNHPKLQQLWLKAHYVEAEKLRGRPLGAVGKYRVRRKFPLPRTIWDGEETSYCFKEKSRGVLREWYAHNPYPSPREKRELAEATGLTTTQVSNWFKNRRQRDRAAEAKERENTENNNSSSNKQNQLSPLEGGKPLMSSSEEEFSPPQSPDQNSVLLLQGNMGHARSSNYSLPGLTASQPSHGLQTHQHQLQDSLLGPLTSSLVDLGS
#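 Homogeneous AlphaScreen proximity assay pairing GST-Six1 with His-tagged Eya2 (added as 5X mix: 250 nM and 500 nM) in 50 mM Tris pH 8.0, 300 mM NaCl, 1 mM TCEP. Glutathione donor and nickel acceptor beads; 1 h, 37 °C, dark.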
# Numbers stand for hits; – = inactive; ? = inconclusive; · = no result shown; [ ] = dose if it differs, or a comment. Rows were chosen to be rich in hits. Some 10% of all compounds tested hit in one or more screens of this group. Unless noted, the call rests on the fitted dose curve; in most records, active means well fitted inhibition curve with a large enough effect; inconclusive means small, poorly fitted or top-dose-only effect; inactive means no such curve, though single readings can be large or run the other way.
SMILES,BAZ2B block,CtBP-E1A inh,JMJD2A Tudor inh,G9a inh,HP1b chromo inh,Six1-Eya2 blk
O=C(NC1CCCCC1)c1sc(=S)n2c1[nH]c(=O)c1ccccc12,?,–,56.2µM,·,?,–
COc1ccccc1CN1CCCCCC1,?,–,1.3µM,40µM,?,–
CC(=O)Nc1ccc(NC(=O)Cn2cc3c(n2)CCCCC3)cc1,–,·,–,16µM,–,·
CC(=O)N(C)c1ccc(NS(=O)(=O)Cc2ccccc2)cc1,–,–,–,56µM,–,–
O=C(Cc1n[nH]c(=O)c2ccccc12)Nc1cc(C(F)(F)F)ccc1-n1cncn1,–,–,–,35.5µM,–,–
Cc1ccc(-c2nc3cnccn3c2Nc2ccc3c(c2)OCCO3)o1,?,–,?,10µM,–,–
COC(=O)N(C)c1nc2ccccc2s1,·,–,–,–,–,–
CCOc1ccc(-c2nonc2NC(=O)c2oc3cc(Br)ccc3c2C)cc1,–,·,40µM,–,–,·
CCc1cc(=O)oc2c(CN3CCN(C)CC3)c(O)ccc12,–,–,–,–[2.33 µM],–,–
O=C(NCc1ccc(F)cc1)C(=O)NCC1OCCN1C(=O)c1cccs1 (centres undefined),–,–,–,–,–,–
COc1ccc(C(C#N)=C2C=CC(=NO)C=C2)cc1,14µM,–,16µM,2.2µM,40µM,–
O=C(COC(=O)Cc1ccc(Cl)cc1)Nc1ccc2[nH]c(=O)[nH]c2c1,?,–,–,50.1µM,–,–
O=C(CS(=O)c1ccc(C(F)(F)F)cc1[N+](=O)[O-])Oc1ccccc1 (centres undefined),?,–,–[11.4 µM],50µM,–,–
CC(C)c1ccc(NC(=O)C2C3C=CC4(CN(Cc5cccnc5)C(=O)C24)O3)cc1 (centres undefined),–,·,–,–,–,–
CCCN(CCC)C(=O)c1cn(CC)c2ccc(S(=O)(=O)N3CCCCC3)cc2c1=O,–,–,–,–,–,–
O=C(Nc1cccc(Br)c1)c1ccccc1-c1ccccc1,–,–,–,–,–,–
O=C(c1ccc(-c2ccccc2)cc1)C1CCCN(Cc2ccncc2)C1 (centres undefined),–,–,?,·,–,–
CCOC(=O)C1=C(C)c2ccccc2N(C(=O)OC)C1(C)C(=O)OCC (centres undefined),·,–,–,–,–,–
CCCn1c(-c2ccc(F)cc2)n[nH]c1=S,–,–,5.62µM,22.4µM,–,–
CC1(C(=O)Nc2cnc3ccccc3c2)CCN1C(=O)c1ccccc1CCc1ccccc1 (centres undefined),·,–,·,·,·,–
CCc1nn(CC(=O)NCCc2ccc(OC)cc2OC)c(=O)c2cc3c(OC)cccc3n12,–,·,–,–,–,·
CCOC(=O)N1CCC(NCCNC(=O)c2ccc(F)c(F)c2)CC1,–,–,–,–[0.501 µM],–,–
C=CCNCc1cc(=O)n2c(-c3ccccc3)csc2n1,50.1µM,–,3.55µM,?,?,–
CCN(CC)S(=O)(=O)c1ccc(C(=O)NCCCn2ccnc2)cc1,–,–,–,–,–,–
CC1=NNC(=O)C1CC(=O)N/N=C/C(Br)=C/c1ccccc1 (centres undefined),–,·,–,–,–,–
SMILES,BAZ2B block,CtBP-E1A inh,JMJD2A Tudor inh,G9a inh,HP1b chromo inh,Six1-Eya2 blk
Cc1ccc(S(=O)(=O)Nc2ccc(Cl)cc2O)cc1,·,–,·,·,·,–
Cn1cccc1CNC(=S)Nc1cc(F)cc(F)c1,?,–,–,–,–,–
O=C(Cc1ccc(F)cc1)OCN1C(=O)c2ccccc2C1=O,79µM,–,–,28µM,–,–
O=c1c([N+](=O)[O-])c(O)c2cccc3c2n1CCC3,?,–,?,79.4µM,–,–
OCC1OC(Oc2cccc3ccccc23)C(O)C(O)C1O (centres undefined),–,–,–,–,–,–
Cc1ccc(NC(=O)CCC(=O)N2Cc3ccccc3Oc3ncccc32)c(C)c1,–,·,–,–,–,·
CC(C)(C)C1CCc2c(sc(NC(=O)c3cc4ccccc4c(=O)o3)c2C(N)=O)C1 (centres undefined),–,·,–,10µM,–,·
C=CCNC(=O)C1CCCN(S(=O)(=O)c2ccc(-n3cnnn3)cc2)C1 (centres undefined),–,–,–,–,–,–
